# Screening data from PubChem.
# PINK1 modulator: A Quantitative High throughput Screen to Identify Chemical Modulators of PINK1 Expression. Potency, µM (series often up to 76.6 µM), for the others: top-dose activation (PINK1 increase), most hits filed as activators. 0.2% of 410,000 active. AID 624263, 2012. PINK1 immunofluorescence, high-content cytometry, 24 h; active = well fitted activation curve with a large enough effect; inconclusive = small, poorly fitted or top-dose-only effect; cell line not stated here; note: potency is the fitted concentration of half-maximal effect; % of control where 0% means no effect; nearly all actives have a fitted effect of over 65% in size
#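 A stable cell line was treated with compounds at 5 concentrations for 24 hours, with CCCP as control. PINK1 levels and mitochondrial localization were measured by immunofluorescence with mitochondrial, cell and nuclear markers after fixation, read by laser-scanning cytometry.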
# Epigenetic derep: Quantitative High-Throughput Screen for Regulators of Epigenetic Control | murine LDR cells, GFP reporter derepression, 30 h | Potency, µM (top dose mostly 53.9 µM), for inactives: at the top dose GFP activation, hits mostly activators | 0.2% of 280,000 active | AID 1865, 2009; note: potency is the fitted concentration of half-maximal effect; % of control where 0% means no effect; nearly all actives have a fitted effect of over 60% in size
#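 Readout is the number of GFP-expressing murine LDR cells, counted by cytometry following washing. Cells were treated with compound for 30 h at 37 C; the stably integrated CMV-GFP locus is normally silent.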
# PTAP TSG101 blk: qHTS Assay for Iinhibitors of HIV-1 Budding by Blocking the Interaction of PTAP/TSG101; Potency, µM (doses to about 115 µM), inactives show top-dose activity change, negative = inhibition, actives largely listed as inhibitors; AID 493005, 2010; Tumor susceptibility gene 101 protein (Homo sapiens), Q99816; Fluorescence polarization, FITC-PTAP peptide / Tsg101 binding; 340,000 tested, under 10 active; active = well fitted inhibition curve with a large enough effect in the main read-out, with a control signal flat, not every such curve was filed as active; inconclusive = small, poorly fitted or top-dose-only effect, or effect the other way, or a change in a side signal; inactive = no such curve, though single readings can be large or run the other way; note: potency is the fitted concentration of half-maximal effect; % of control where 0% means no effect
# Target sequence (Q99816 whole entry, looked up): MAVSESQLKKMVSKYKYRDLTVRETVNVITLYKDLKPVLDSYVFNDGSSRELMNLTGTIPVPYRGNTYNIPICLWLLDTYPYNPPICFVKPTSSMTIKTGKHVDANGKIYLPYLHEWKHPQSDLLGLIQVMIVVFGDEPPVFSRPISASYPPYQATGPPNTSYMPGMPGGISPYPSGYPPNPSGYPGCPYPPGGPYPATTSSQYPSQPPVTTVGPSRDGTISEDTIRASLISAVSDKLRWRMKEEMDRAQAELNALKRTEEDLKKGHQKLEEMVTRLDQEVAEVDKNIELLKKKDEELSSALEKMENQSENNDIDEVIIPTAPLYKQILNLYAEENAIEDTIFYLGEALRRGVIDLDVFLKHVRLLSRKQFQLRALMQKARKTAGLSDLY
#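 Fluorescence polarization binding of Tsg101 binding domain (10 uM final) to FITC-labeled PTAP peptide (50 nM final) in HEPES pH 7.5 buffer with NaCl, Tween 20, EDTA, TCEP. Compounds added before peptide; binding 20 min at RT.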
# HTT ATP protect: qHTS Multiplex Assay to Identify Dual Action Probes in a Cell Model of Huntington: Cytoprotection (ATP); PC12 HTT-Q103 induced, cytoprotection, ATP luminescence, 40 h; Potency, µM (doses to about 56.4 µM), for inactives: cytoprotection (ATP increase), most hits filed as activators; 0.14% of 230,000 active; note: potency is the fitted concentration of half-maximal effect; % of control where 0% means no effect; nearly all actives have a fitted effect of over 45% in size
#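 Huntington model: PC12 line, ecdysone-inducible HTTQ103 exon1–GFP, tebufenozide 100 nM. Test articles in a dose series. Endpoint luminescence from cellular ATP.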
# HttQ103 aggreg: qHTS Multiplex Assay to Identify Dual Action Probes in a Cell Model of Huntington: Aggregate Formation (GFP) | 1.1% of 220,000 active | Potency, µM (highest dose often 46.1 µM), inactives show at the highest dose activity change, negative = inhibition, hits mostly inhibitors | PC12 HttQ103-GFP aggregates, Acumen cytometry, 40 h; note: potency is the fitted concentration of half-maximal effect; % is set by controls: 0 for no effect and ±100 for the full control effect; nearly all actives have a fitted effect of over 60% in size
#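 PC12 cells stably carrying ecdysone-inducible HTT exon 1 Q103–GFP were induced with tebufenozide (100 nM final) and treated with library compounds in titration. GFP aggregates in lysates were counted by laser scanning cytometry.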
# Anesthetic bind: qHTS Assay for Identification of Novel General Anesthetics; Ferritin light chain (Equus caballus), P02791; apoferritin/1-aminoanthracene competitive binding, fluorescence; Potency, µM (highest dose often 77.5 µM), for inactives: top-dose activity change, negative = displacement, hits mostly inhibitors; 0.074% of 350,000 active; AID 485281, 2010; note: potency is the fitted concentration of half-maximal effect; % is set by controls: 0 for no effect and ±100 for the full control effect; nearly all actives have a fitted effect of over 20% in size
# Target sequence (P02791 2-175 limits assumed): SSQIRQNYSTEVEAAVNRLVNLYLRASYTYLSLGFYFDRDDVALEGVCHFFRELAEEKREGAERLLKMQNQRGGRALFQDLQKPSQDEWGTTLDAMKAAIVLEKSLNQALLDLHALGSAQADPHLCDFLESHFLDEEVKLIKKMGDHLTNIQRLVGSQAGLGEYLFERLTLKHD
#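 In PBS, apoferritin at 10 uM is loaded with 1-AMA from a 50% saturated solution. After 10 min of compound exposure at ambient temperature, reduced 535 nm fluorescence indicates probe displacement.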
# C127i cell count: Parental Cell Counter Screen Assay for Epigenetic Modulators: Hit Validation | shares compounds with Epigenetic derep | mouse c127i parental cells, fluorescent cell count, 30 h | 20% of 60 active | AID 493065, 2011 | Potency, µM, inactives show top-dose fluorescent cell count, actives largely listed as activators
# HCC4017 viab: HCC4017 Cell Viability Secondary Assay for qHTS Assay for Epigenetic Modulators; Potency, µM (titrated, usually from 46.1 µM), inactives show top-dose activity change, negative = cytotoxicity, hits mostly cytotoxic; shares compounds with Epigenetic derep; AID 493071, 2011; 30% of 45 active; HCC4017 NSCLC viability, CellTiter-Glo ATP luminescence, 72 h
# H358 viab: H358 Cell Viability Secondary Assay for qHTS Assay for Epigenetic Modulators: Round 2 | 30% of 45 active | Potency, µM (series often up to 46.1 µM), without a hit: at the top dose activity change, negative = viability loss, usual class: cytotoxic | shares compounds with Epigenetic derep | H358 NSCLC viability, ATP luminescence, 72 h | AID 493074, 2011
# * marks the source's active call; other numbers are inactive results; ? = inconclusive; / = not tested or not shown; [ ] = remark or other dose. The sample as a whole holds a higher share of hits than the screen did. Unless noted, calls come from the whole dose curve; as a rule, active = well fitted curve in the direction sought with a large enough effect; inconclusive = small, poorly fitted or top-dose-only effect, or another doubt; inactive = no such curve, though single readings can be large; an effect the other way counts as inactive or inconclusive.
SMILES,PINK1 modulator,Epigenetic derep,PTAP TSG101 blk,HTT ATP protect,HttQ103 aggreg,Anesthetic bind,C127i cell count,HCC4017 viab,H358 viab
CN(c1ccccc1)S(=O)(=O)c1nnc(NC(=O)c2ccccc2)s1,-0.6%,7.08µM*,/,/,/,3.4%,0.0%,-14.5%,-26.6%
CCCCOC(=O)Cn1c2ccc(OC)cc2c2nc3ccccc3nc21,12.1%,?,-22.1%,18.2%,-3.9%,-9.0%,?,?,?
COc1ccc(/C=C/C(=O)c2c(O)c(OC)c3occc3c2OC)cc1OC,0.0%,/,/,/,/,/,/,/,/
NC(=S)N/N=C/c1ncc(C(F)(F)F)cc1Cl,1.6%,3.98µM*,-8.6%,-97.5%[10 µM],?,-3.0%,8.0%,?,?
COc1ccc(Nc2nc3c(S(=O)(=O)c4ccccc4)nnn3c3ccc(Cl)cc23)cc1,1.5%,?,/,/,/,54.7%,4.0%,/,/
CCOc1ccc(NC(=O)CC2C(=O)N(c3ccc(Cl)cc3)C(=O)N2Cc2cccs2)cc1 (centres undefined),3.6%,6.3%,/,/,/,-9.4%,/,/,/
COCCNC(=S)N/N=C(\C)c1ccccc1O,-0.7%,4.47µM*,0.0%,/,-5.3%,-12.0%,4.0%,?,?
C/C=C/c1ccc(OCC(=O)OCC(=O)NC2CC2)c(OC)c1,-0.3%,?,-2.9%,-24.4%,-10.4%,1.9%,2.0%,8.7%,16.3%
Cc1ccc(NC(=O)c2c(C)nc3sc(C(=O)NC4CCCC4)c(N)c3c2-c2ccco2)c(C)c1,?,?,3.4%,-8.8%[10 µM],-7.2%,-2.3%,?,/,/
O=C(NN1C(=O)c2ccccc2NC1c1ccc([N+](=O)[O-])o1)c1ccc([N+](=O)[O-])cc1 (centres undefined),-1.7%,10µM*,-0.3%,20.1%,?,-21.6%,9.0%,?,?
COc1ccccc1OCC(=O)N/N=C/C=C/c1ccc([N+](=O)[O-])o1,?,10µM*,-0.7%,15.3%[10 µM],?,-23.2%,4.0%,?,14.1µM*
O=C(CSc1cccc[n+]1[O-])c1ccccc1Br,-1.3%,3.55µM*,-3.4%,-18.5%,15.9%,-17.8%,7.0%,9.5%,-11.7%
COc1cccc(N2CCN(S(=O)(=O)c3ccc(-n4cnnn4)cc3)CC2)c1,0.8%,?,1.1%,/,/,-11.9%,4.0%,12.6%,-10.7%
CCc1ccc(S(=O)(=O)NCc2nc(N3CCCC3)c3cccc(C)c3n2)cc1,0.0%,/,/,/,/,/,/,/,/
O=[N+]([O-])c1cccc(N=Nc2ccc(O)cc2O)c1,?,/,0.5%,/,/,/,/,/,/
Cc1ccc(-n2[nH]c(C)c(/C=N/c3ccccn3)c2=O)cc1,/,0.8%,-0.5%,-11.5%[0.074 µM],-10.2%,-12.8%,/,/,/
O=C(OCC(=O)C12CC3CC(CC(C3)C1)C2)c1ccc(O)cc1,4.3%,/,-1.5%,/,/,/,/,/,/
